Source: PubChem BioAssay (NCI)
This is part of a sample that, as a whole, favours compounds with a hit. Of some 79,000 tested, about 15% had one in any assay. The source made the active and inactive calls. Cut-off read from the data, not from the text of the source: active = growth inhibition above about 70%; inactive = the rest.

Experiments:
[1] = NCI Yeast Anticancer Drug Screen. Data for the wt1 strain (AID 149);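 note: 0% = growth of vehicle-treated wt1 cultures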; settings: S. cerevisiae wt1 strain (SPY 50644) growth inhibition, stronger effect = higher value
Procedure, shortened: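 Readout: yeast growth inhibition, normalised to vehicle controls, in the wt1 strain exposed to test compounds.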

[2] = NCI Yeast Anticancer Drug Screen. Data for the rad50EPP+ strain (AID 151);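 note: 0% = growth of vehicle-treated control cultures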; settings: S. cerevisiae rad50 mutant strain, stronger effect = higher value
Procedure, shortened: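 Yeast strain carrying rad50 alteration (rad50EPP+) exposed to compounds; growth inhibition measured relative to vehicle-treated controls.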

[3] = NCI Yeast Anticancer Drug Screen. Data for the rad50 strain (AID 155);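 note: 0% = growth of vehicle-only cultures of the same strain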; settings: S. cerevisiae rad50 strain growth inhibition, stronger effect = higher value
Procedure, shortened: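 Compounds were tested on a yeast strain with an engineered DNA damage repair alteration; the reported value is growth inhibition normalised to vehicle treatment.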

[4] = NCI Yeast Anticancer Drug Screen. Data for the mec2-1 strain (AID 157); settings: S. cerevisiae mec2-1 strain, stronger effect = higher value
Procedure, shortened: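 mec2-1 yeast strain, carrying an alteration in DNA damage repair or cell cycle control, was exposed to compounds; growth inhibition was measured relative to vehicle-treated controls.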

[5] = NCI Yeast Anticancer Drug Screen. Data for the rad14 strain (AID 159);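 note: 0% = growth of vehicle-treated control cultures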; settings: S. cerevisiae rad14 strain growth inhibition, stronger effect = higher value
Procedure, shortened: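 Compound-treated yeast with a defined DNA-repair lesion; growth inhibition normalised to vehicle-treated cultures.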

[6] = NCI Yeast Anticancer Drug Screen. Data for the sgs1 mgt1 strain (AID 161);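 note: 0% = growth of cultures given vehicle only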; settings: S. cerevisiae sgs1 mgt1 strain, stronger effect = higher value
Procedure, shortened: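 Percent growth inhibition was derived by comparing compound-exposed mutant yeast with vehicle-exposed cultures. The strain carries alterations in DNA damage repair.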

[7] = NCI Yeast Anticancer Drug Screen. Data for the CLN2oe strain (AID 163);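 note: 0% = growth of vehicle-only control cultures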; settings: S. cerevisiae CLN2oe strain, stronger effect = higher value
Procedure, shortened: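 Yeast cells carrying a defined cell-cycle control alteration were exposed to test compounds. Growth inhibition was scored against vehicle-treated control cultures.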

[8] = NCI Yeast Anticancer Drug Screen. Data for the cln2 rad14 strain (AID 165);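 note: 0% = growth equal to vehicle treated cultures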; settings: S. cerevisiae cln2 rad14 strain, stronger effect = higher value
Procedure, shortened: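 Yeast carrying cln2 and rad14 alterations (cell cycle control and DNA damage repair) were exposed to compounds. Growth inhibition was measured against vehicle-treated controls.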

[9] = NCI Yeast Anticancer Drug Screen. Data for the bub3 strain (AID 167); settings: S. cerevisiae bub3 mutant strain, stronger effect = higher value
Procedure, shortened: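 Growth of a checkpoint-deficient yeast mutant is measured after compound exposure. Values represent inhibition relative to vehicle.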

[10] = NCI Yeast Anticancer Drug Screen. Data for the wt2 strain (AID 169);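 note: 0% = growth of vehicle-treated yeast cultures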; settings: S. cerevisiae wt2 strain growth inhibition, stronger effect = higher value
Procedure, shortened: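 Yeast cells were exposed to test compounds, and growth inhibition was measured relative to vehicle-treated controls.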

[11] = NCI Yeast Anticancer Drug Screen. Data for the mlh1 strain (AID 171);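 note: 0% = growth of vehicle-treated control cultures of the same strain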; settings: S. cerevisiae mlh1 strain growth inhibition, stronger effect = higher value
Procedure, shortened: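 Yeast carrying a defined genetic alteration in DNA damage repair or cell cycle control were exposed to test compounds. Growth inhibition was measured relative to vehicle-treated controls.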

[12] = NCI Yeast Anticancer Drug Screen. Data for the mlh1 rad18 strain (AID 175); settings: S. cerevisiae mlh1 rad18 strain growth inhibition, stronger effect = higher value
Procedure, shortened: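 Growth inhibition of the yeast strain was measured after compound exposure and expressed relative to vehicle-treated controls. The strain carries defined defects in DNA damage repair.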

[13] = NCI Yeast Anticancer Drug Screen. Data for the rad18 strain (AID 177); settings: S. cerevisiae rad18 mutant growth inhibition, stronger effect = higher value
Procedure, shortened: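 Yeast carrying a defined DNA damage repair alteration were exposed to compounds. Growth inhibition was expressed relative to vehicle-treated controls.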

[14] = NCI Yeast Anticancer Drug Screen. Data for the mgt1 strain (AID 153); settings: S. cerevisiae mgt1 mutant growth inhibition, stronger effect = higher value
Procedure, shortened: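 Yeast mgt1 strain (DNA repair/cell-cycle alteration panel) exposed to compounds; growth inhibition measured relative to vehicle-treated controls.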

[15] = NCI Yeast Anticancer Drug Screen. Data for the sgs1 strain (AID 173);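 note: 0% = growth of vehicle-only control cultures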; settings: S. cerevisiae sgs1 mutant, stronger effect = higher value
Procedure, shortened: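 Yeast mutant strains carrying defined defects in DNA damage repair or cell cycle control were exposed to test compounds. Growth inhibition was scored against vehicle-treated controls.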

[16] = at 5.0 µM (retest, dose inferred, filed as 0.5)
[17] = at 50.0 µM (retest, dose inferred, filed as 5.0)

Measured: growth inhibition

O=c1oc(C(C(F)(F)F)C(F)(F)F)nc2ccccc12
inactive: [1]; at 1.2 µM 4% | [1]; at 3.7 µM 24% | [1]; at 11.0 µM 20% | [1]; at 33.0 µM 23% | [1]; at 100.0 µM 27% | [2]; at 1.2 µM 22% | [2]; at 3.7 µM 30% | [2]; at 11.0 µM 35% | [2]; at 33.0 µM 43% | [2]; at 100.0 µM 51% | [3]; at 1.2 µM 33% | [3]; at 3.7 µM 27% | [3]; [16] 10% | [3]; at 11.0 µM 25% | [3]; at 33.0 µM 29% | [3]; at 50.0 µM 36.1% | [3]; at 100.0 µM 29% | [4]; at 1.2 µM 13% | [4]; at 3.7 µM 27% | [4]; [16] 7% | [4]; at 11.0 µM 23% | [4]; at 33.0 µM 29% | [4]; at 100.0 µM 34% | [5]; at 1.2 µM 16% | [5]; at 3.7 µM 21% | [5]; at 11.0 µM 26% | [5]; at 33.0 µM 29% | [5]; at 100.0 µM 42% | [6]; [16] -5% | [6]; [17] 12% | [6]; at 50.0 µM 12.7% | [7]; at 1.2 µM 18% | [7]; at 3.7 µM 12% | [7]; at 11.0 µM 26% | [7]; at 33.0 µM 1% | [7]; at 100.0 µM 15% | [8]; [16] 23% | [8]; [17] 33% | [8]; at 50.0 µM 12.3% | [9]; at 1.2 µM 3% | [9]; at 3.7 µM 13% | [9]; [16] -27% | [9]; at 11.0 µM 20% | [9]; at 33.0 µM -5% | [9]; [17] -6% | [9]; at 50.0 µM 16.6% | [9]; at 100.0 µM 15% | [10]; at 1.2 µM -3% | [10]; at 3.7 µM -5% | [10]; at 11.0 µM -7% | [10]; at 33.0 µM 2% | [10]; at 100.0 µM 32% | [11]; at 1.2 µM 16% | [11]; at 3.7 µM 12% | [11]; at 11.0 µM 17% | [11]; at 33.0 µM 20% | [11]; at 100.0 µM 32% | [12]; [16] 15% | [12]; at 50.0 µM 50.6% | [13]; at 1.2 µM 22% | [13]; at 3.7 µM 15% | [13]; at 11.0 µM 20% | [13]; at 33.0 µM 19% | [13]; at 100.0 µM 30%
active: [3]; [17] 72% | [4]; [17] 83% | [4]; at 50.0 µM 70.2% | [12]; [17] 88%

CCCCCC/C(C)=N/Nc1ccc([N+](=O)[O-])cc1[N+](=O)[O-]
active: [8]; [17] 77% | [9]; [17] 91%
inactive: [1]; at 1.2 µM 8% | [1]; at 3.7 µM 1% | [1]; at 11.0 µM 4% | [1]; at 33.0 µM -7% | [1]; at 100.0 µM -13% | [2]; at 1.2 µM -7% | [2]; at 3.7 µM -21% | [2]; at 11.0 µM 14% | [2]; at 33.0 µM 22% | [2]; at 100.0 µM 23% | [14]; at 1.2 µM -3% | [14]; at 3.7 µM -9% | [14]; at 11.0 µM -5% | [14]; at 33.0 µM -11% | [14]; at 100.0 µM -12% | [3]; at 1.2 µM -18% | [3]; at 3.7 µM -18% | [3]; [16] -3% | [3]; at 11.0 µM -18% | [3]; at 33.0 µM -32% | [3]; [17] 21% | [3]; at 50.0 µM -0.35% | [3]; at 100.0 µM 14% | [4]; at 1.2 µM -3% | [4]; at 3.7 µM -4% | [4]; [16] 1% | [4]; at 11.0 µM -3% | [4]; at 33.0 µM -9% | [4]; [17] 43% | [4]; at 50.0 µM -9.7% | [4]; at 100.0 µM -8% | [5]; at 1.2 µM -1% | [5]; at 3.7 µM -2% | [5]; at 11.0 µM 17% | [5]; at 33.0 µM 23% | [5]; at 100.0 µM 2% | [7]; at 1.2 µM -11% | [7]; at 3.7 µM -10% | [7]; at 11.0 µM -14% | [7]; at 33.0 µM -18% | [7]; at 100.0 µM -19% | [8]; [16] -4% | [8]; at 50.0 µM 30.9% | [9]; at 1.2 µM -8% | [9]; at 3.7 µM -4% | [9]; [16] 7% | [9]; at 11.0 µM -8% | [9]; at 33.0 µM -13% | [9]; at 50.0 µM 20.1% | [9]; at 100.0 µM -12% | [10]; at 1.2 µM -13% | [10]; at 3.7 µM -4% | [10]; at 11.0 µM 5% | [10]; at 33.0 µM 8% | [10]; at 100.0 µM 29% | [11]; at 1.2 µM -13% | [11]; at 3.7 µM -8% | [11]; at 11.0 µM -8% | [11]; at 33.0 µM -11% | [11]; at 100.0 µM -18% | [15]; at 1.2 µM -14% | [15]; at 3.7 µM -8% | [15]; at 11.0 µM 8% | [15]; at 33.0 µM 3% | [15]; at 100.0 µM 29% | [12]; [16] -6% | [12]; [17] 58% | [12]; at 50.0 µM -0.8% | [13]; at 1.2 µM -8% | [13]; at 3.7 µM -9% | [13]; at 11.0 µM -8% | [13]; at 33.0 µM -1% | [13]; at 100.0 µM -36%

COc1ccc2cc(CN3CCC(C4CCN(Cc5ccc6cc(OC)ccc6c5)CC4)CC3)ccc2c1
active: [1]; at 100.0 µM 98% | [2]; at 100.0 µM 98% | [14]; at 100.0 µM 97% | [4]; at 50.0 µM 75.7% | [4]; at 100.0 µM 98% | [5]; at 100.0 µM 97%
inactive: [1]; at 1.2 µM -1% | [1]; at 3.7 µM -16% | [1]; at 11.0 µM 5% | [1]; at 33.0 µM 8% | [2]; at 1.2 µM -17% | [2]; at 3.7 µM -14% | [2]; at 11.0 µM -12% | [2]; at 33.0 µM -2% | [14]; at 1.2 µM -9% | [14]; at 3.7 µM -5% | [14]; at 11.0 µM 0% | [14]; at 33.0 µM 4% | [4]; at 1.2 µM -17% | [4]; at 3.7 µM -40% | [4]; [16] -2% | [4]; at 11.0 µM -40% | [4]; at 33.0 µM -31% | [4]; [17] 22% | [5]; at 1.2 µM -19% | [5]; at 3.7 µM -13% | [5]; at 11.0 µM -22% | [5]; at 33.0 µM 9% | [6]; [16] 7% | [6]; [17] 4%
